The whole screen tested about 310,000 compounds, of which about 14,000 (4.5%) showed an effect of 50% or more. Effects have a minus sign here. This is one part of a sample in which strong results are shown more often than they occur.
target: human ether-à-go-go-related gene (hERG) potassium channel (human, UniProt Q12809); assay: primary screen, population patch clamp on CHO cells stably expressing hERG; higher = less effect of the substance
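Note: peak tail current of the secondary pulse compared with the same well before compound.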

Sequence of human ether-à-go-go-related gene (hERG) potassium channel (Q12809 whole entry, looked up): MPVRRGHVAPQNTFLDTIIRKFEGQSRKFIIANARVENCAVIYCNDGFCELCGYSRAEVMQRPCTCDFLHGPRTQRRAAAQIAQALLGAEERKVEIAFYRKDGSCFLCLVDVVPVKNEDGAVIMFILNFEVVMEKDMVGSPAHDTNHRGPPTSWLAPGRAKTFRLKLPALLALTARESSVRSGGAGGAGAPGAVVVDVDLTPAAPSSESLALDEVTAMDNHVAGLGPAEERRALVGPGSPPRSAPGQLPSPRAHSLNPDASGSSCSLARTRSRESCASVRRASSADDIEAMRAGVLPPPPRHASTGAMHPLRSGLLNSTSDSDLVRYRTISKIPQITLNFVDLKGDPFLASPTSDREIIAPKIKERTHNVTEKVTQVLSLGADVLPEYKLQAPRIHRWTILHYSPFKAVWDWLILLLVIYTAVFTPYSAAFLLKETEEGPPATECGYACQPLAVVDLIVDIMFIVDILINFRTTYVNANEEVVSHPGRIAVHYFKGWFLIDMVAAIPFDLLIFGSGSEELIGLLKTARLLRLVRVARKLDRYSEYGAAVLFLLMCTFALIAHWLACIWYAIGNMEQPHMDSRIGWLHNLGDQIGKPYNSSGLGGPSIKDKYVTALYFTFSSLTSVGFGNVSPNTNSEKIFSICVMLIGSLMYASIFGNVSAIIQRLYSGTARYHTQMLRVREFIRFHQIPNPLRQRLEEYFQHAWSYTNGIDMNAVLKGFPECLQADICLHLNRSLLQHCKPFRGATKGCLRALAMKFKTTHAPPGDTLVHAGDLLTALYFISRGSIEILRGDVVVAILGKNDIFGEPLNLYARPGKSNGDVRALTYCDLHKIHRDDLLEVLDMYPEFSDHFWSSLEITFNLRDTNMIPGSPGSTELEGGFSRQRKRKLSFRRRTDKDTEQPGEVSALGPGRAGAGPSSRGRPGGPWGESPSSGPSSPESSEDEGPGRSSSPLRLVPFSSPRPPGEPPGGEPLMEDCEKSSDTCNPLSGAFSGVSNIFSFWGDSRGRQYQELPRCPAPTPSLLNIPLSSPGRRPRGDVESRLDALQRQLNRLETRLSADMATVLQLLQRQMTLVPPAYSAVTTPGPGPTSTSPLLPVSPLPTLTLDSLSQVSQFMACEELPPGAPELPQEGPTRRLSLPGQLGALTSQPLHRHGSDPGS

Going from `CC1Cc2cc(/C(O)=C3/C(=O)C(=O)N(CCCn4ccnc4)C3c3ccc(Br)cc3)ccc2O1` (stereo not shown) to `Cc1ccc(-c2noc(CN(C(=O)CCCN3C(=O)c4ccccc4C3=O)C(C)C)n2)cc1`, the “hERG current change (%, negative = inhibition) at 10uM” value falls from 6.07% to -39.7%.

First: CN(Cc1ccc(F)cc1)C(=O)c1cc(COc2ccc(F)cc2F)on1
Second: CN(Cc1ccc(F)cc1)C(=O)c1cc(COc2ccc(-n3cncn3)cc2)on1
The “hERG current change (%, negative = inhibition) at 10uM” value of the first is higher: 1.65% for the first, -78.3% for the second.

Compared with `COc1cccc(CN(C)C(=O)c2cc(COc3ccc4ncccc4c3)on2)c1`, `COc1cccc(CN(C)C(=O)c2cc(COc3ccc(-n4cncn4)cc3)on2)c1` is lower in “hERG current change (%, negative = inhibition) at 10uM” value: -14.8% for the first, -79.9% for the second.

Compared with `CCc1ccc(CN(C)C(=O)c2cc(COc3ccc(-n4cncn4)cc3)on2)cc1`, `CCCOC1CCCN(C(=O)c2cc(COc3ccc(-n4cncn4)cc3)on2)C1` (stereo not shown) is lower in “hERG current change (%, negative = inhibition) at 10uM” value: -42.5% for the first, -79% for the second.

Compared with `COC1CCN(C(=O)c2cc(COc3ccc(-n4cncn4)cc3)on2)CC1`, `COCCOC1CCN(C(=O)c2cc(COc3ccc(-n4cncn4)cc3)on2)CC1` is lower in “hERG current change (%, negative = inhibition) at 10uM” value: -18.6% for the first, -22.8% for the second.

Compared with `O=C(c1cc(COc2ccc(-n3cncn3)cc2)on1)N1CCCC1`, `Cc1ccc(S(=O)(=O)NCc2cccnc2)cc1C(=O)N1CCCC1` is higher in “hERG current change (%, negative = inhibition) at 10uM” value: -12% for the first, 20.3% for the second.

First: CC(C)CCOP(N)(=O)Oc1ccccc1Cl (stereo not shown)
Second: CC1(C)CC(CCN)(Cc2ccccc2Cl)CCO1 (stereo not shown)
The “hERG current change (%, negative = inhibition) at 10uM” value of the first is higher: 18.1% for the first, -1.1% for the second.

Going from `CCOc1ncccc1C(=O)OCC(=O)Nc1ccc2c(c1)OCO2` to `Cc1occc1C(=O)Nc1ccc2c(c1)OCO2`, the “hERG current change (%, negative = inhibition) at 10uM” value falls from 12.6% to -7.71%.

Compared with `Cc1ccc(-n2[nH]c(C)c(C=Nc3ccc(S(=O)(=O)N4CCOCC4)cc3)c2=O)c(C)c1`, `Cc1ccc2[nH]c(C(=O)O)c(NC(=O)CN3CCN(c4cccc(C)c4C)CC3)c2c1.Cl` is higher in “hERG current change (%, negative = inhibition) at 10uM” value: -7.6% for the first, 13.1% for the second.

First: O=C(Nc1ccccc1NC(=O)NC1CCCCC1)NC1CCCCC1
Second: c1ccc2c(N3CCCCC3)nc(N3CCCCC3)nc2c1
The “hERG current change (%, negative = inhibition) at 10uM” value of the first is higher: 0.961% for the first, -39.1% for the second.

First: Cc1c(NC(=O)CSc2nnc3c4ccccc4n(CCc4ccccc4)c3n2)c(=O)n(-c2ccccc2)n1C
Second: O=C(NC1(Cc2ccccc2)CCN(CCc2cccs2)C1=O)c1ccccc1 (stereo not shown)
The “hERG current change (%, negative = inhibition) at 10uM” value of the first is lower: -27.2% for the first, -1.81% for the second.

Going from `Cc1ccccc1CN1CCN(CC2CC2)CC1CCO` (stereo not shown) to `Cc1ccccc1CN1CCN(CCCc2ccccc2)C(CCO)C1` (stereo not shown), the “hERG current change (%, negative = inhibition) at 10uM” value falls from -4.79% to -70%.

Compared with `OCCC1CN(Cc2ccccc2O)CCN1CCc1ccccc1` (stereo not shown), `OCCC1CN(Cc2ccccc2O)CCN1CCCc1ccccc1` (stereo not shown) is lower in “hERG current change (%, negative = inhibition) at 10uM” value: -35.6% for the first, -74.8% for the second.

Going from `COc1ccc(-c2cc(C(=O)Nc3cccnc3Cl)no2)cc1OC` to `Cc1c(NC(=O)c2ccco2)cccc1-c1nc2cccnc2s1`, the “hERG current change (%, negative = inhibition) at 10uM” value falls from 16.6% to -45.8%.

Compared with `COc1ccc(OC)c(Nc2nnc(C)c(=O)[nH]2)c1`, `CCOc1ccc2nc(C)cc(Nc3cccc([N+](=O)[O-])c3)c2c1.Cl` is lower in “hERG current change (%, negative = inhibition) at 10uM” value: 6.27% for the first, -30.4% for the second.

First: O=C1NC(=O)/C(=C\c2ccc(Br)o2)S1
Second: COC(=O)c1n[nH]n(-c2ccc(F)c(Cl)c2)c1=O
The “hERG current change (%, negative = inhibition) at 10uM” value of the first is higher: 21% for the first, 9.84% for the second.

First: CCOC(=O)c1[nH]c(C)c(C(=O)OCC(=O)N(CC)C2CCS(=O)(=O)C2)c1C (stereo not shown)
Second: CCC(C)N(C(=O)CN1C(=O)NC2(CCc3ccccc32)C1=O)C1CCS(=O)(=O)C1 (stereo not shown)
The “hERG current change (%, negative = inhibition) at 10uM” value of the first is lower: -8.58% for the first, -3.41% for the second.

Compared with `Cc1cccc(NC(=O)CCN2C(=O)c3cccc([N+](=O)[O-])c3C2=O)c1`, `COc1cccc(NC(=O)CCN2C(=O)c3cccc([N+](=O)[O-])c3C2=O)c1` is lower in “hERG current change (%, negative = inhibition) at 10uM” value: 10.8% for the first, -3.85% for the second.

Going from `CC(OC(=O)CCN1C(=O)c2cccc([N+](=O)[O-])c2C1=O)C(=O)Nc1cc(Cl)cc(Cl)c1` (stereo not shown) to `Cc1ccc(-c2noc(CN(C(=O)CCN3C(=O)c4ccccc4C3=O)C(C)C)n2)cc1`, the “hERG current change (%, negative = inhibition) at 10uM” value rises from -68.6% to -63.6%.

Compared with `Cc1cc(N)ccc1NC(=O)CN1CCCC1`, `O=C(CCN1CCCC1)Nc1cccc(Br)c1` is lower in “hERG current change (%, negative = inhibition) at 10uM” value: 21.2% for the first, -20.6% for the second.

Compared with `N#Cc1sc(C(N)=O)c(-c2ccccc2)c1-c1ccccc1`, `CCC(=O)N=c1sc2ccccc2n1-c1ccccc1` is higher in “hERG current change (%, negative = inhibition) at 10uM” value: 9.86% for the first, 17.8% for the second.

Compared with `Cc1cc(Nc2ccccc2)c2c([N+](=O)[O-])ccc(C)c2n1`, `Cc1cc(Nc2cccc([N+](=O)[O-])c2)c2cccc(C)c2n1.Cl` is lower in “hERG current change (%, negative = inhibition) at 10uM” value: -24.7% for the first, -77.3% for the second.

Going from `Cc1cc(Nc2ccc([N+](=O)[O-])cc2)c2ccccc2n1` to `Cc1cc(Nc2cccc([N+](=O)[O-])c2)c2ccccc2n1`, the “hERG current change (%, negative = inhibition) at 10uM” value falls from -20% to -76.9%.

Going from `O=[N+]([O-])c1cccc(Nc2c3ccccc3nc3ccccc23)c1` to `Cl.c1ccc2c(c1)nc(N1CCCCC1)c1ccccc12`, the “hERG current change (%, negative = inhibition) at 10uM” value rises from -11.5% to -2.67%.

Compared with `CCOc1cc(C2NN=C(c3ccc(C)cc3)S2)ccc1O` (stereo not shown), `Cc1ccc(C)c(Nc2cc(C)nc(-c3ccccc3O)n2)c1` is higher in “hERG current change (%, negative = inhibition) at 10uM” value: 9.67% for the first, 15% for the second.

First: O=C(O)c1ccc(C(=O)O)c(C(=O)c2ccccc2)c1
Second: CC(C)(c1ccccc1)c1ccc(OCCCN2CCNCC2)cc1.O=C(O)C(=O)O
The “hERG current change (%, negative = inhibition) at 10uM” value of the first is lower: 1.72% for the first, 3.19% for the second.

Going from `O=[N+]([O-])c1ccc(CN2CCCCCC2)cc1` to `O=[N+]([O-])c1ccc(CN2CCSCC2)cc1`, the “hERG current change (%, negative = inhibition) at 10uM” value rises from -32.8% to 15.5%.

Going from `c1ccc(CN2CCOCCOCCOCC2)cc1` to `O=[N+]([O-])c1ccc(CN2CCOCCOCCOCC2)cc1`, the “hERG current change (%, negative = inhibition) at 10uM” value falls from 15.6% to -59.1%.

Going from `O=C(NC(=S)Nc1ccc(CN2CCOCC2)cc1)c1ccc([N+](=O)[O-])cc1` to `O=[N+]([O-])c1ccc(CN2CCOCCOCCN(Cc3ccc([N+](=O)[O-])cc3)CCOCC2)cc1`, the “hERG current change (%, negative = inhibition) at 10uM” value falls from -13% to -77.8%.

Compared with `CC(OC(=O)c1ccc(Cl)c(S(=O)(=O)N2CCOCC2)c1)C(=O)NC1CCCCC1C` (stereo not shown), `Cc1cccc(NC(=O)CN2CCC(C(=O)c3ccc4c(c3)OCCO4)CC2)c1` is lower in “hERG current change (%, negative = inhibition) at 10uM” value: -35.9% for the first, -54.2% for the second.

First: O=C1OC(CCl)CN1Cc1c(Cl)cccc1Cl (stereo not shown)
Second: NS(=O)(=O)c1cc(C(=O)O)c(NCc2ccco2)cc1Cl
The “hERG current change (%, negative = inhibition) at 10uM” value of the first is lower: -0.492% for the first, 14.7% for the second.

First: O=C(COc1ccc(C(=O)c2ccc(F)cc2)cc1)NCc1ccc(F)cc1
Second: COC(=O)[C@]1(C)N[C@H](c2ccc(-c3ccc(F)cc3)cc2)[C@@H]2C(=O)N(C)C(=O)[C@@H]21.O=C(O)C(F)(F)F
The “hERG current change (%, negative = inhibition) at 10uM” value of the first is higher: 4.49% for the first, -1.3% for the second.

Compared with `Cc1cc(C=C(C#N)C#N)ccc1N1CCCC1`, `Cc1cc(N2CCCC2)ccc1C=C(C#N)C#N` is higher in “hERG current change (%, negative = inhibition) at 10uM” value: -65% for the first, -13.2% for the second.

Going from `N#CC(C#N)=Cc1ccc(N2CCCC2)cc1` to `Cc1nc(N2CCCCCC2)c2ccccc2n1.Cl`, the “hERG current change (%, negative = inhibition) at 10uM” value falls from 4.17% to -51.5%.

Going from `Cc1ccc(C)c(NC(=O)c2cc3c([nH]c4ccccc43)c(C)n2)c1` to `Cc1ccc(-c2noc(CN(C(=O)CCCCCN3C(=O)c4ccccc4C3=O)C(C)C)n2)cc1`, the “hERG current change (%, negative = inhibition) at 10uM” value falls from 5.7% to -15.3%.

First: I.c1ccc2c(c1)nc(N1CCCCCC1)c1ccccc12
Second: c1ccc2c(N3CCCCC3)nc(N3CCCC3)nc2c1
The “hERG current change (%, negative = inhibition) at 10uM” value of the first is higher: 0.834% for the first, -69.6% for the second.

First: c1ccc2c(N3CCCCC3)nc(N3CCOCC3)nc2c1
Second: O=C(CCN1CCN(c2ccccc2)CC1)Nc1cccc(Br)c1
The “hERG current change (%, negative = inhibition) at 10uM” value of the first is higher: -33.7% for the first, -61.4% for the second.

Going from `COc1cc(C(=S)N2CCCC2)ccc1OCC(N)=O` to `Cc1cc(OCC(=O)N2CCC(C(N)=O)CC2)c2c(C)cc(=O)oc2c1`, the “hERG current change (%, negative = inhibition) at 10uM” value falls from 17.8% to 15.6%.

First: Cc1ccc(OCCCCCCN2CCNCC2)cc1.O=C(O)C(=O)O
Second: Cc1ccc(OCCCCN2CCC(C)CC2)cc1.O=C(O)C(=O)O
The “hERG current change (%, negative = inhibition) at 10uM” value of the first is higher: -11.6% for the first, -23.4% for the second.

First: COc1ccc(OCCCCN2CCC(C)CC2)cc1.O=C(O)C(=O)O
Second: CC1CCN(CCCCOc2ccc(Cl)cc2)CC1.O=C(O)C(=O)O
The “hERG current change (%, negative = inhibition) at 10uM” value of the first is higher: -29% for the first, -71.7% for the second.

Compared with `CC1CCN(CCCCOc2ccc(C(C)(C)C)cc2)CC1.O=C(O)C(=O)O`, `CC1CCN(CC#CCOc2ccc(Cl)cc2)CC1.O=C(O)C(=O)O` is higher in “hERG current change (%, negative = inhibition) at 10uM” value: -59.6% for the first, -5.81% for the second.

First: CC(C)OCCCNC(=O)c1ccc(Br)cc1
Second: CN1CCN(CCC(=O)Nc2cccc(Br)c2)CC1
The “hERG current change (%, negative = inhibition) at 10uM” value of the first is higher: -8.3% for the first, -19% for the second.

Compared with `CC(=O)c1ccc(NC(=O)CNCc2cccs2)cc1.O=C(O)C(=O)O`, `Cc1ccc(NC(=O)CN2CCC(C(=O)c3ccc4c(c3)OCCO4)CC2)cc1` is lower in “hERG current change (%, negative = inhibition) at 10uM” value: -0.848% for the first, -44.7% for the second.

Going from `c1ccc(-c2ccc(CN3C[C@@H]4C(c5ccccc5)C5(c6ccccc6)CC4(C5)[C@H]3c3ccccc3)cc2)cc1` (stereo partly shown) to `O=C(CCN1CCN(c2ccccc2)CC1)Nc1ccccc1`, the “hERG current change (%, negative = inhibition) at 10uM” value falls from -5.02% to -22.9%.

Compared with `O=C(CCN1CCN(Cc2ccccc2)CC1)Nc1cccc(Br)c1`, `O=C(CCN1CCN(CCO)CC1)Nc1cccc(Br)c1` is higher in “hERG current change (%, negative = inhibition) at 10uM” value: -63% for the first, -19% for the second.

Compared with `Cc1cccc(C(=O)NC2CCN(CC(=O)Nc3ccc4c(c3)OCO4)CC2)c1`, `Cc1ccccc1C(=O)NC1CCN(CC(=O)Nc2ccc3c(c2)OCO3)CC1` is higher in “hERG current change (%, negative = inhibition) at 10uM” value: -57.7% for the first, -47.3% for the second.

Going from `Cc1ccc(C(=O)C2CCN(CC(=O)Nc3ccc4c(c3)OCCO4)CC2)cc1` to `O=C(CN1CCC(NC(=O)c2ccccc2F)CC1)Nc1ccc2c(c1)OCO2`, the “hERG current change (%, negative = inhibition) at 10uM” value falls from -2.3% to -41.7%.

Reference: publication PMC4336329 (PLoS ONE, 2015)
